# In PubChem BioAssay AID371 (SRMLSC, 2006):
# Where “and” joins values, the source holds several entries; their conditions need not be identical. Equal entries are not always repeated. The whole screen tested about 3,300 compounds, of which about 280 (8.5%) were called active. The entries come from a sample that favours actives as a whole. Unmarked numbers belong to inactive results.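 The calls were made as follows: active = mean growth inhibition over the two runs of 50% or more; inactive = mean growth inhibition under 50%.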
# Assay: A549 NSCLC cell proliferation inhibitors – ATP luminescence, human non-small cell lung line, primary screen (AID 371);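 also: compound exposure lasted 72 h before the ATP read; 0% = untreated cell signal and 100% = no luminescence left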
# Conditions: at 10 µM, hits give high values
row,Structure (SMILES),growth inhibition
1,CC(=O)Oc1ccc2c(C)cc(=O)[nH]c2c1,10.7%
2,CC[C@H]1CN2CCc3cc(OC)c(OC)cc3[C@@H]2C[C@@H]1C[C@H]1NCCc2cc(OC)c(OC)cc21,78.5% (active)
3,CCNC(=O)c1cc2c(=O)n3cccc(C)c3nc2n(CCc2ccccc2)c1=N,70.5% (active)
4,N#CC1=C(N)N2C(=C(C#N)C1c1ccccc1)Sc1ccccc12 (centres undefined),-5.42%
5,CC(=O)NC(=O)Nc1sc(=S)n(C)c1C,-19.1%
6,C#CC1CN(Cc2ccccc2)CC(C#C)N1C (centres undefined),4.27%
7,O=C(NCc1ccco1)c1ccc(=O)oc1,-3.09%
8,CCn1cc(C(=O)NCC2CCCO2)c(=O)c2cc(F)c(N3CCN(C)CC3)cc21 (centres undefined),-0.9%
9,Cn1c(N2CCN(c3ccccn3)CC2)nc2c1c(=O)n(Cc1ccc(Cl)cc1)c(=O)n2C,50.6% (active)
10,O=c1c2ccccc2[nH]c(=S)n1CCN1CCC(=C(c2ccc(F)cc2)c2ccc(F)cc2)CC1,69.1% (active)
11,CCCSc1nnc(NC(=O)Nc2ccccc2)s1,45.3%
12,Clc1ccc(-c2nnc3sc(Cc4cccs4)nn23)c(Cl)c1,52.8% (active)
13,COc1cccc(C2C(C#N)=C(N)Oc3cc(C)[nH]c(=O)c32)c1OC (centres undefined),2.31%
14,COCCCN1C(=O)C(O)=C(C(=O)c2ccco2)C1c1ccc(Br)cc1 (centres undefined),2.73%
15,Brc1cccc(-c2cnc3n2CCCCC3)c1,24.1%
16,COc1ccc(OC)c(NC(=O)CSC2=C(C#N)C(c3ccco3)C3=C(CCCC3=O)N2)c1 (centres undefined),16.1%
17,O=C(Nc1ncccc1Cl)c1cccc(F)c1,7.47%
18,CN(CCNC(=O)c1ccc(/C=N/O)nc1)Cc1ccccc1,-0.01%
19,CCCSc1nnc2n(Cc3ccccc3)c(=O)c3c4c(sc3n12)CCC4,13.6%
20,COc1ccc(Nc2nc(Nc3ccc(OC)cc3)nc(-n3[nH]c(=O)c(C)c3C)n2)cc1,39.1%
21,COc1ccc(C2=CC(c3cccc(OC)c3)n3nnnc3N2)cc1 (centres undefined),27.1%
22,CC(C)COc1ccc(C(=O)NC(CC(C)C)C(=O)O)cc1 (centres undefined),-8.3%
23,COc1ccc(Oc2nc3c(c(=O)n(C)c(=O)n3C)n2Cc2cccc(OC)c2)cc1,27.7%
24,CCCCCCCC(=O)OCC(=O)[C@@]1(O)CC[C@H]2[C@@H]3CCC4=CC(=O)CC[C@]4(C)[C@H]3[C@@H](O)C[C@@]21C,26.8%
25,CCOC(=O)C1=C(C)NC(=O)NC1c1ccc2c(c1)OCO2 (centres undefined),5.16%

row,Structure (SMILES),growth inhibition
1,COCCCNc1nc2c(c(=O)n(C)c(=O)n2C)n1Cc1cccc(OC)c1,33.1%
2,CCOc1ccc(C2=Nn3c(nnc3-c3ccccc3OC)SC2)cc1,66% (active)
3,COc1cccc(C2=CC(c3ccccc3)n3nnnc3N2)c1 (centres undefined),72.7% (active)
4,CCC(=O)Nc1nc(C)c(Oc2ccccc2)c(=O)[nH]1,1.39%
5,CN1CCN(C2=Nc3cc(Cl)ccc3Nc3ccccc32)CC1,26%
6,CCN1CCc2c(C#N)c(N3CCOCC3)nc(NCCO)c2C1,6.84%
7,CCN(CC)CCCN1C(=O)C(O)=C(C(=O)c2ccc(C)o2)C1c1ccc(C)o1 (centres undefined),5.46%
8,CC(C)NCC(O)COc1ccc(CC(N)=O)cc1 (centres undefined),-2.65%
9,COc1ccccc1NC(=O)C1=C(C)NC(SCC(=O)c2ccc(C)cc2)=C(C#N)C1c1ccco1 (centres undefined),18.3%
10,c1ccc2c(N3CCCCC3)nc(N3CCCCC3)nc2c1,25.8%
11,C=CCNc1nc(N2CCCCC2)c(C#N)c2c1CN(Cc1ccccc1)CC2,37.1%
12,O=C(c1ccco1)N1CCN(c2ncnc3c2[nH]c2ccccc23)CC1,25.7%
13,COc1ccc2[nH]c(C)c(C(=O)CN3CCN(C(=O)c4ccco4)CC3)c2c1,7.48%
14,O=C(O)C1CCCCN1S(=O)(=O)c1cccc2nsnc12 (centres undefined),-0.55%
15,Cn1c(N2CCN(c3ccccn3)CC2)nc2c1c(=O)n(Cc1ccccc1Cl)c(=O)n2C,7.18%
16,Cc1cc(=O)oc(C)c1C(=O)NCCN1CCOCC1,-2.84%
17,CCCCNC(=O)c1c(N)n(/N=C/c2cccnc2)c2nc3ccccc3nc12,5.46%
18,CN(C)CCCn1c(NC(=O)C2CCCCC2)nc2ccccc21,1.53%
19,N#Cc1nc(COc2ccc(Br)cc2)oc1N1CCCC1,31.8%
20,CCOC(=O)N1CC=C2C(C#N)=C(N)C(C#N)(C#N)[C@H](c3cccs3)[C@H]2C1,8.61%
21,COc1cccc(COc2nc3c(c(=O)n(C)c(=O)n3C)n2C)c1,29.5%
22,COc1ccc(OC)c(C2=Nn3c(nnc3-c3ccco3)SC2)c1,23.2%
23,COc1ccc(-c2nnc3sc(-c4c(OC)cccc4OC)nn23)cc1,16.6%
24,Cc1cccc(N2CN=c3s/c(=C\c4ccncc4)c(=O)n3C2)c1,5.71%
25,O=c1cc(-c2ccco2)nc(-c2cccs2)o1,15%

row,Structure (SMILES),growth inhibition
1,Cn1c(NCC(O)c2ccccc2)nc2c1c(=O)n(Cc1ccc(Cl)cc1)c(=O)n2C (centres undefined),71.7% (active)
2,COC(=O)C(NC(=O)c1ccccc1)(Nc1nc(C)cs1)C(F)(F)F (centres undefined),4.51%
3,Cc1c(C(=O)O)c(=S)sn1CCOc1ccccc1,3.85%
4,Cc1cc2ccccc2cc(C)c1=O,9.2%
5,CCOC(=O)/C(C#N)=C1/SC(CCO)C(=O)N1c1ccccc1 (centres undefined),-8.59%
6,COC(=O)C(NC(=O)c1ccco1)(Nc1ccc(Br)cn1)C(F)(F)F (centres undefined),22.7%
7,c1ccc(CN2CCN(c3nc(-c4ccccn4)nc4ccccc34)CC2)cc1,60% (active)
8,CCN(CC)CCCN1C(=O)C(=O)/C(=C(/O)c2ccccc2)C1c1cc(OC)ccc1OC (centres undefined),6.35%
9,CN(C)CC(O)COc1ccc(-c2ccc(C#N)cc2)cc1 (centres undefined),64.2% (active)
10,CCCCOc1ccccc1C(=O)NCCCC(=O)O,-2.38%
11,Cc1ccc2[nH]c3c(N4CCOCC4)ncnc3c2c1,34.7%
12,Cn1c(=O)c2c3c(sc2n2c(SCC(N)=O)nnc12)CC(C(C)(C)C)CC3 (centres undefined),69.8% (active)
13,Cc1ccc(N(CC(=O)O)C2SC(=O)NC2=O)cc1 (centres undefined),-7.76%
14,COC(=O)c1ccccc1N1C(=O)[C@@H]2C(c3ccc(Br)cc3)=NO[C@@H]2C1=O,3.29%
15,CCCc1cc(C(=O)Cc2ccc(F)cc2)c(O)cc1O,89.5% (active)
16,CN(C)c1ccc(C2C3C(=O)N(c4ccc(C(=O)O)cc4)C(=O)C3ON2c2ccccc2)cc1 (centres undefined),4.19%
17,CCCCc1nc2n[nH]c(N)c2c2c1CCCC2,12.1%
18,CCNc1nc(Oc2ccccc2)nc(OC(C)C(=O)OCC)n1 (centres undefined),-2.75%
19,COc1ccccc1-c1nnc2sc(COc3ccccc3)nn12,22%
20,COc1ccc(N/C(=N\c2nc(C)cc(C)n2)NC(=O)C(C)C)cc1OC,7.92%
21,OC1(c2cccc(C(F)(F)F)c2)CCN(c2ncnc3c2[nH]c2ccccc23)CC1,92.4% (active)
22,Clc1ccc2[nH]c3c(NCCN4CCOCC4)ncnc3c2c1,34.3%
23,COC(=O)c1ccc(C(=O)OC)c(NC(=O)c2cc3ccccc3o2)c1,5.58%
24,CC1(C)Cc2c(C#N)c(N3CCN(C(=O)c4ccco4)CC3)nc(Cc3ccccc3)c2CO1,72.3% (active)
25,Cn1nccc1C(=O)Nc1ccccc1C(=O)O,2.72%

row,Structure (SMILES),growth inhibition
1,COc1ccccc1-c1c(C)oc2c(CN3CCN(C)CC3)c(O)ccc2c1=O,-0.86%
2,CCCn1c(SCC#N)nc2c(c1=O)C1(CCCC1)Cc1ccccc1-2,21.2%
3,Cc1[nH]nc(-c2ccc(O)cc2O)c1Oc1ccccc1,56.1% (active)
4,O=C(Oc1ccccc1N1C(=O)CCC1=O)c1ccco1,6.54%
5,N#Cc1nc(-c2cccs2)oc1NCc1ccccc1Cl,16.3%
6,NC(=O)/C(=N\O)c1ccccc1,2.31%
7,O=C(O)CCCc1ccccc1,-1.26%
8,Cc1ccccc1COc1ccc(/C(O)=C2/C(=O)C(=O)N(CCCn3ccnc3)C2c2ccco2)cc1 (centres undefined),1.79%
9,CCOP(=O)(c1ccccc1)c1nc(-c2ccccc2C)oc1N1CCCCC1 (centres undefined),90.3% (active)
10,CN(C)C(CN1C(=O)C2CC=CCC2C1=O)c1cn(C)c2ccccc12 (centres undefined),-4.21%
11,COC(=O)c1ccc(C2/C(=C(\O)c3cccc(OC)c3)C(=O)C(=O)N2CCCN(C)C)cc1 (centres undefined),1.92%
12,CCN(CC)CC(=O)Nc1c(C)cccc1C,-1.4% and -6.03%
13,Cc1nc2c(=O)n(C)c(=O)[nH]c2n1Cc1ccccc1,8.92%
14,C=CCNc1nc(-c2cccc(OC)c2O)nc2ccccc12,24.3%
15,Cc1c(Cl)c(C(F)(F)F)nn1CC(=O)N1CCSCC1,8.88%
16,CCOC(=O)c1c(C)n(C)c2ccc(OC)c(NC(=O)CN3CCCCC3)c12,6.99%
17,O=C1c2ccccc2C(=O)N1CCN1CCc2ccccc21,8.36%
18,CCc1ccc(NC(=O)CSC2=C(C#N)C(c3ccco3)C3=C(CCCC3=O)N2)cc1 (centres undefined),44.8%
19,O=C(NCCN1CCOCC1)c1cc2n(n1)C(C(F)(F)F)CC(c1ccc(F)cc1)N2 (centres undefined),2.7%
20,Cc1ccc(CNC(=O)c2cc3c(=O)n4ccccc4nc3n(CC3CCCO3)c2=N)cc1 (centres undefined),44.3%
21,CCCNCC(O)COc1ccccc1C(=O)CCc1ccccc1 (centres undefined),54.2% (active)
22,OCCN1CCN(CCCN2c3ccccc3Sc3ccc(C(F)(F)F)cc32)CC1,92.3% (active)
23,Cn1c(Cl)cnc1C1CC(=O)c2cc(Cl)ccc2O1 (centres undefined),62.9% (active)
24,N#Cc1nc(COc2ccccc2F)oc1NCCCn1ccnc1,5.01%
